Experimental findings from ChEMBL document CHEMBL4513216, “Probing the Open Global Health Chemical Diversity Library for Multistage-Active Starting Points for Next-Generation Antimalarials” (ACS Infect Dis, 2020) are described below.

Hit rate of the full screen: of about 69,000 compounds, about 8,600 (12%) showed an effect of 50% or more. Shown is part of a subset that was picked to be rich in strong results.

The test relates to Plasmodium berghei. The experiment in a line: Screen against P. berghei liver stage (PbLuc), transformed with Luciferase, at 10uM. It counts as functional, HepG2. Conditions: tested at 10 uM.
Turning to `C[C@H]1C[C@@H]2CCN(Cc3ccco3)C[C@H]2O1`, the INHIBITION amounted to 46.2%.

For the molecule `O=C(NCc1ccc(-n2cncn2)nc1)c1cc[nH]n1`, the INHIBITION is 17.9%.

For `c1cc(-c2n[nH]cc2-c2ccnc(N3CCCCCC3)n2)ccn1`, the INHIBITION amounted to 50.1%.

For `COc1ccc(OC)c(-c2nc(CN(C)Cc3nonc3C)c(C)o2)c1`, the INHIBITION was found to be -28%.

Take `O=C(O)COc1ccc(Cl)cc1CN1CCC2(CCOCC2)CC1`: the INHIBITION is 64.5%.

Regarding `CCN1C(=O)C2(CCOCC2)c2cc(NC(=O)c3csnn3)ccc21`, the INHIBITION is -35.2%.

On to `O=C(NCCO)NCC(c1ccccc1)N1CCc2sccc2C1` (stereo not drawn), for which the INHIBITION was 5.91%.

Turning to `O=C(CN(C1=NCCCCC1)c1ccc(Cl)cc1)c1ccccc1`, the INHIBITION is 59.8%.

For the molecule `O=C(NCc1ccc2c(c1)CCCO2)c1ccccc1C1CCNC1` (stereo not drawn), the INHIBITION is given as -26.1%.

Take `CC[C@@H](CO)NC(=O)c1coc(COc2ccc3sc(C)nc3c2)n1`: the INHIBITION is 41.5%.

In the case of `Cc1ccc(-c2ncc(CNc3cnccc3CO)s2)cc1`, the INHIBITION is on record as 80%.

Take `Cc1nc(CN2CCn3cc(CNC(=O)C4CCC4)nc3C2)cs1`: the INHIBITION is on record as -3.1%.

Consider `CCN1CCC(CNCc2c[nH]nc2C(C)(C)C)C1` (stereo not drawn), for which the INHIBITION is listed as 11.4%.

In the case of `CCN(CC(C)C#N)C(=O)CNc1cc(Cl)ccc1C(N)=O` (stereo not drawn), the INHIBITION amounted to 17.5%.

For `CC(C)(C)c1cc(NC(=O)C2CCCO2)n(-c2ccccn2)n1` (stereo not drawn), the INHIBITION is listed as 52.5%.

With `CNS(=O)(=O)c1ccc(C(=O)N2CCCC2c2ccccc2C)o1` (stereo not drawn), the INHIBITION was 7.27%.

With `Cn1nccc1C(=O)N1CCCN(CCCc2ccccc2)CC1`, the INHIBITION is reported as -16.8%.

Turning to `O=C(CC1NC(N2CCc3ccccc3C2)=NC1=O)Nc1ccccc1` (stereo not drawn), the INHIBITION worked out at 19.3%.

As to `CCN(Cc1ccccc1)Cc1nc2c(cnn2C)c(=O)[nH]1`, the INHIBITION is -51.5%.

As to `CCS(=O)(=O)N1CCc2c(COCc3ccncc3)cncc2C1`, the INHIBITION is listed as 66.6%.

On to `O=C(c1cnc(Cc2c(Cl)cccc2Cl)nc1O)N1CCNCC1`, for which the INHIBITION was determined as 43.9%.

With `Cc1cccc(CN2CCN(C(=O)c3cccnc3O)CC2)c1`, the INHIBITION is 11.2%.

As to `CC(C)NC(=O)N1CCc2c(CNc3ncccn3)cncc2C1`, the INHIBITION was found to be -41.4%.

On to `CCn1ncc2c1C(COC)CN(c1ncc(F)cn1)C2` (stereo not drawn), for which the INHIBITION amounted to -7.24%.

Take `Cn1ccnc1CN1CCN2C[C@H](Oc3ccccc3)C[C@H]2C1`: the INHIBITION amounted to 39.8%.

As for `COc1cccc(C2SCC(=O)Nc3n[nH]cc32)c1OC(C)C` (stereo not drawn), the INHIBITION came to 40%.

For `Cc1cccn2c(=O)cc(OC(=O)c3ccc(OC(C)C)cc3)nc12`, the INHIBITION is -5.59%.

Regarding `CCc1c(C)nc2n(c1=O)CC(C(=O)NCc1cccs1)CS2` (stereo not drawn), the INHIBITION is reported as 35.8%.

Consider `CN(C)Cc1cnc(C2CCN(C(=O)c3cccc(F)c3)C2)[nH]1` (stereo not drawn), for which the INHIBITION was 41.7%.

As to `Cc1cc(S(C)(=O)=O)c(C)c(S(=O)(=O)N2CCN(C)CC2)c1`, the INHIBITION is 31.9%.

For `CC(C)N(Cc1ccccn1)C(=O)CCC(=O)c1ccccc1`, the INHIBITION turned out to be 34.1%.

As to `CN(C)C(=O)N1CC[C@@H](O)[C@@H]1Cc1cnn(C)c1`, the INHIBITION was 19.5%.

As to `CCC1CN(CC(=O)NC(C)C)CCO1` (stereo not drawn), the INHIBITION is -8.22%.

In the case of `Cc1nc(CN2CCN(C(=O)CCc3nc(C(C)(C)C)no3)CC2)cs1`, the INHIBITION is recorded as 30.8%.

Regarding `Cc1cc(CNC(=O)N2CCN(C(C)c3cccnc3)CC2)c(C)o1` (stereo not drawn), the INHIBITION is given as 35.2%.

As to `CC(NC(=O)NCCn1ccnc1)c1ccc2c(c1)CCC(=O)N2` (stereo not drawn), the INHIBITION was determined as -15.5%.

In the case of `Cc1noc(C)c1CNC(=O)N1CCC(Cc2cnn(C)c2)C1` (stereo not drawn), the INHIBITION is given as 20.2%.

Consider `CCCc1noc(C2CC(=O)N(C(C)(C)C)C2)n1` (stereo not drawn), for which the INHIBITION amounted to 31.9%.

As for `c1ccc(CNc2ncc(CN3CCCN4CCC[C@H]4C3)cn2)cc1`, the INHIBITION was determined as 30.3%.

On to `O=C(NC1CC1)c1ccnc(N2CCOC(c3ccc(Cl)c(Cl)c3)C2)c1` (stereo not drawn), for which the INHIBITION was 86.6%.

In the case of `O=C1[C@H]2CN(Cc3ccco3)C[C@H]2CN1c1ccsc1`, the INHIBITION is reported as 31.1%.

For the molecule `Cc1cc(NC(=O)CN(CC2CCOC2)C2CC2)no1` (stereo not drawn), the INHIBITION is 21.5%.

With `CC(C)CN1CC[C@@H]2[C@@H]1CCN2S(=O)(=O)c1cn(C)cn1`, the INHIBITION was 13.7%.

`CCC(c1ccc(F)cc1F)N1CCN(CCO)CC1` (stereo not drawn): the INHIBITION is given as 48.1%.

For `O=c1ccc(-c2cccs2)nn1CN1CCOC(c2ccccc2)C1` (stereo not drawn), the INHIBITION is given as -16.5%.

As for `O=C1CCC2(CCC(NCc3ccoc3)CC2)N1` (stereo not drawn), the INHIBITION was determined as 2.58%.

Take `CS(=O)(=O)c1cc(Cl)cnc1C1CCN(C(=O)C2CCOCC2)CC1`: the INHIBITION was determined as 24.8535%.

As for `COc1ccnc(N2C[C@H]3CC[C@@H](C2)N(CC2CCC2)C3=O)n1`, the INHIBITION was 32.1%.

For the molecule `CN1CC(=O)N(c2ccsc2)CC12CCN(C(=O)CC1CCCC1)C2` (stereo not drawn), the INHIBITION is 21.8%.

For `CC(C)(O)CCc1cccc(C(=O)NCc2cnn3cccnc23)c1`, the INHIBITION was 54.5%.

On to `CCSc1ncc(CN2CCC(O)(CN3CCOCC3)C(C)(C)C2)cn1` (stereo not drawn), for which the INHIBITION is 81%.

On to `Cn1cnc2c1C(COCC1CCOCC1)CN(C(=O)C1CC=CC1)C2` (stereo not drawn), for which the INHIBITION is on record as 45.1%.

Turning to `CN1CCC(CCc2ccnc(NC(=O)c3ccccn3)c2)CC1`, the INHIBITION worked out at 67.45%.
